{
  "source": "PubChem BioAssay (NCI)",
  "note": "This is part of a sample that, as a whole, favours compounds with a hit. Of some 83,000 tested, about 20% had one in any assay.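 48-hour exposure, single concentration, 96-well plates; percent growth endpoint where 0 means no net growth. Active: below 10.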 Active and inactive are the calls of the source.",
  "data": [
    {"system": "NCI-H522 lung", "test": "NCI-60 one-dose screen, 48 h (100 = growth as untreated, 0 = no growth, -100 = all killed)", "conditions": "10 µM unless noted", "values": [
      {"compound": "O=c1[nH]n(C(=S)N/N=C/c2ccccc2Cl)c(=O)c2ccccc12", "growth": "-61.7% (active)"},
      {"compound": "Cn1cc(-c2nnc(N)nc2-c2c[nH]c3ccc(F)cc23)c2cccnc21", "growth": "20.4% (inactive)"},
      {"compound": "CN1CCN(Cc2ccc(C(=O)Nc3cccc(C#Cc4cccc5[nH]nc(N)c45)c3)cc2C(F)(F)F)CC1", "growth": "-64.3% (active)"},
      {"compound": "Cc1ccccc1[C@H]1C(C(=O)c2ccc(Cl)cc2)C2(N[C@@H]1c1ccccc1)C(=O)Nc1ccc(Br)cc12", "note": "(stereo partly drawn)", "growth": "-17.6% (active)"},
      {"compound": "N#Cc1c(-c2cccc(Cl)c2Cl)cc(-c2ccc3ccccc3c2)[nH]c1=O", "growth": "78.7% (inactive)"},
      {"compound": "NS(=O)(=O)c1ccc(-n2cc(-c3cccc(NC(=O)c4cc(C(F)(F)F)cc(C(F)(F)F)c4)c3)nn2)cc1", "growth": "75.4% (inactive)"},
      {"compound": "COc1ccc(C(=O)/C=C/c2ccccc2Cl)cc1S(N)(=O)=O", "growth": "102% (inactive)"},
      {"compound": "O=C(/C=C/c1cccc(OCc2ccc(F)cc2)c1)c1nc2ccccc2[nH]1", "growth": "63.5% (inactive)"},
      {"compound": "Cc1cc(=O)oc2cc(OCCCOc3ccc(/C=C/C(=O)Nc4ccccc4N)cc3)ccc12", "growth": "-13.8% (active)"},
      {"compound": "S=C(Nc1ccc(OCc2nc3ccccc3[nH]2)cc1)NC1CCCCC1", "growth": "51.7% (inactive)"},
      {"compound": "N#Cc1c(-c2ccccc2Cl)cc(-c2c[nH]c3ccccc23)[nH]c1=O", "growth": "70.8% (inactive)"},
      {"compound": "CC1=C(C(=O)OCc2ccccc2)C(c2c(O)cc(O)cc2O)n2c(nc3ccccc32)N1", "note": "(stereo not drawn)", "growth": "1.19% (active)"},
      {"compound": "CCOc1ccc(-c2c(C#N)c(-c3ccc(Cl)cc3)nc3n[nH]c(-c4ccc(Cl)cc4)c23)cc1OC", "growth": "64.9% (inactive)"}
    ]}
  ]
}
